What all share (design): scale not given: direction of the effect not stated beside the values
Assay [1] concerns the target Protein translocase subunit SecA (Escherichia coli (strain K12)) (UniProt P10408). Briefly: Assay to Identify E. coli SecA ATPase Inhibitors. It is filed as functional. The settings on record: 30 µM.
Assay [2] deals with T1, Ubiquitin-activating enzyme e1, putative (Leishmania donovani (strain BPK282A1)) (UniProt E9BSI1).
T1 sequence (whole entry): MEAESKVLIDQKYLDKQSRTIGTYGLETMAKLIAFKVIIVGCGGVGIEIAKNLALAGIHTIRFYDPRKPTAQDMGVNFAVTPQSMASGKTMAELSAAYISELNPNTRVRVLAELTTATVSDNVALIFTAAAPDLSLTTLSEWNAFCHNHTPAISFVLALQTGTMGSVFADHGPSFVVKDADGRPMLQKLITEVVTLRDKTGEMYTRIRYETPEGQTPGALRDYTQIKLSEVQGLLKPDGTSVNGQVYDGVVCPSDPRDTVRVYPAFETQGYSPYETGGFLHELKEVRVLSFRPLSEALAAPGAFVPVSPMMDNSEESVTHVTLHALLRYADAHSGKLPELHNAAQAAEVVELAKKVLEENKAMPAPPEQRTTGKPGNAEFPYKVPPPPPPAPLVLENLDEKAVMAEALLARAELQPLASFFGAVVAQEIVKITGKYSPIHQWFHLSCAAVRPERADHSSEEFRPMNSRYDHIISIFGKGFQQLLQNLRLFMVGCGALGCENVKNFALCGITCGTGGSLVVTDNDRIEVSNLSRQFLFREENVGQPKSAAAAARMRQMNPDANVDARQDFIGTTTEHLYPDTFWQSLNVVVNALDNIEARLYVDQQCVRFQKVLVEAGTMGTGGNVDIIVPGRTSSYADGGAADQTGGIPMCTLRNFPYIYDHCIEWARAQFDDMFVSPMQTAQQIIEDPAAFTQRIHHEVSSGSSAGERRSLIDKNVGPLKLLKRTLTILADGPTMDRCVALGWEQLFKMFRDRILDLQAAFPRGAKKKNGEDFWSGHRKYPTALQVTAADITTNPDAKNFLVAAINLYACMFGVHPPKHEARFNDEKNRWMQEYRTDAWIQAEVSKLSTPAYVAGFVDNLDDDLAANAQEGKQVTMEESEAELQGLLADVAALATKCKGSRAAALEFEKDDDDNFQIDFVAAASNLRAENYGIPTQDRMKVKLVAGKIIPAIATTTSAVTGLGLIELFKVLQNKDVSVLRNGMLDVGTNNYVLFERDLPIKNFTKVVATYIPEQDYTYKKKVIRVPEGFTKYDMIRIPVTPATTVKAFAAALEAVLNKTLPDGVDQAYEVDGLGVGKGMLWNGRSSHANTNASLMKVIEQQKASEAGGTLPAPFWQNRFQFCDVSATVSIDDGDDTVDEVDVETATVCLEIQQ
Briefly: Leishmania donovani Ubiquitin Activating Enzyme (LdE1). It is filed as functional. The settings on record: 30 µM.

Assay [3] addresses Sialic acid-binding Ig-like lectin 9 (Homo sapiens) (UniProt Q9Y336). Put plainly: Hs-Siglec9 ALPHAscreen SOP 20170721. The settings on record: 10 µM. On the technique in general: Alpha assays give light when donor and acceptor beads are brought close together.
The test system of assay [4] is Trypanosoma cruzi. Briefly: Trypanosoma cruzi phosphomannomutase and mannose-1-phosphate guanylyltransferase assay. It is filed as functional. The settings on record: 10 µM.
Assay [5] addresses T2, Arginase-2, mitochondrial (Homo sapiens) (UniProt P78540).
T2 sequence (whole entry): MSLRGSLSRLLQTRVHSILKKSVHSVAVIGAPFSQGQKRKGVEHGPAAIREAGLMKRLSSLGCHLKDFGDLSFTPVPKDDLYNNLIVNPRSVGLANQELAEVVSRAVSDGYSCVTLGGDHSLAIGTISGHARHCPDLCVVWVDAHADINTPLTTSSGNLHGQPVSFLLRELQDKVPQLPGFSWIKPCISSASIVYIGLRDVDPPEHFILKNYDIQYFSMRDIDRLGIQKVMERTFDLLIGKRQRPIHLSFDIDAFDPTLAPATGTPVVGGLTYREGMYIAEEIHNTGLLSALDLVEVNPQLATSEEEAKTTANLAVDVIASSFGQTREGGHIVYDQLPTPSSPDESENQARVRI
Briefly: in vitro enzyme assay to detect the production of urea directly proportional to the activity of Arginase II. Note: in the data most compounds retested in dose-response had high values. It is filed as functional. The settings on record: 33.3 µM.

The target in assay [6] is T3, Proteasome subunit beta (Trypanosoma cruzi) (UniProt O96673).
T3 sequence (whole entry): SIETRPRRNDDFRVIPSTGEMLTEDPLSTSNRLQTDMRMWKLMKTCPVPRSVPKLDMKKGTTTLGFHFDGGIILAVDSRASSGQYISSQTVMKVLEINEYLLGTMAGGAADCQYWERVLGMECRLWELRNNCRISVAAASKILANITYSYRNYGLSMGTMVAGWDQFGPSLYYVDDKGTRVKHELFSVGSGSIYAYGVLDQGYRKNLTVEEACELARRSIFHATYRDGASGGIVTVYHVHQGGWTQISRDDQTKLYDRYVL
Put plainly: Trypanosoma cruzi proteasome chymotrypsin-like activity (TcProtChymo) assay. Note: in the data most compounds retested in dose-response had high values. It is filed as functional. The settings on record: 9.37 µM.

For assay [7], the species on record is Homo sapiens. Briefly: To identify inhibition of the IFN signalling (Jak-Stat) pathway via expression of an eGFP reporter gene under the control of an IFN-stimulated response element (ISRE) containing MxA promoter. It is filed as functional. The settings on record: 30 µM. In general terms: Reporter assays use an easily measured gene product as a stand-in for the process of interest.

Assay [8] concerns the target T4, Tyrosyl-tRNA synthetase, putative (Trypanosoma cruzi (strain CL Brener)) (UniProt Q4DSP6).
T4 sequence (whole entry): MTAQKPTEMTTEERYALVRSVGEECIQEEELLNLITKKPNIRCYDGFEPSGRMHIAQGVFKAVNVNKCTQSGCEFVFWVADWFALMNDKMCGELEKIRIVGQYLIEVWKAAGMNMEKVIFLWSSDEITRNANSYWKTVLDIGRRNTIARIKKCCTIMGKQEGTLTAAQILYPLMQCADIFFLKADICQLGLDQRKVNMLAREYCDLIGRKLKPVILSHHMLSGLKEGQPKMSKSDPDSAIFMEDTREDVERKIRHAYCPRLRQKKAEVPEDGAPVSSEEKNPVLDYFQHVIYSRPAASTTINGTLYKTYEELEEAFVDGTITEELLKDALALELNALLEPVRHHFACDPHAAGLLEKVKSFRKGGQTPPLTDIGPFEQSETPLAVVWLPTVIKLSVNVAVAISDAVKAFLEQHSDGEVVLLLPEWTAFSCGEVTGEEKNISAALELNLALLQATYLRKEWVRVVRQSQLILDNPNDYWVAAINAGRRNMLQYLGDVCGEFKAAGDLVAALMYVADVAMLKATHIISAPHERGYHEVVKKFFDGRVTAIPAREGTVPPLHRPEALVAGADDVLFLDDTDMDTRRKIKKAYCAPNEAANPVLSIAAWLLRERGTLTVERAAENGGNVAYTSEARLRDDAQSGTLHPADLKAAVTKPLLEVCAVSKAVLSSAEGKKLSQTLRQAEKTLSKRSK
Put plainly: Trypanosoma cruzi tyrosyl tRNA synthetase (TcYRS) _High Tyrosine SOP. Note: in the data most compounds retested in dose-response had high values. It is filed as functional. The settings on record: 30 µM.

Assay [9] concerns the target T4, Tyrosyl-tRNA synthetase, putative (Trypanosoma cruzi (strain CL Brener)). Briefly: Trypanosoma cruzi tyrosyl tRNA synthetase (TcYRS) SOP. It is filed as functional. The settings on record: 30 µM.
Assay [10] concerns the target Chromo domain-containing protein 1 (Saccharomyces cerevisiae (strain ATCC 204508 / S288c) (Baker's yeast)) (UniProt P32657). Put plainly: ScCHD-1 Enzyme Inhibition Assay. Note: in the data most compounds retested in dose-response had high values. It is filed as functional. The settings on record: 30 µM.

Structures are written as SMILES. For part of these data: Measured potencies and affinities stand elsewhere.

Data on twelve molecules can be found in ChEMBL document CHEMBL3988442, “University of Dundee, Small-Polar-MMV Screening Library” (2021).

Sequence of Chromo domain-containing protein 1 (Saccharomyces cerevisiae (strain ATCC 204508 / S288c) (Baker's yeast)) (P32657 whole entry, the tested form may be a part): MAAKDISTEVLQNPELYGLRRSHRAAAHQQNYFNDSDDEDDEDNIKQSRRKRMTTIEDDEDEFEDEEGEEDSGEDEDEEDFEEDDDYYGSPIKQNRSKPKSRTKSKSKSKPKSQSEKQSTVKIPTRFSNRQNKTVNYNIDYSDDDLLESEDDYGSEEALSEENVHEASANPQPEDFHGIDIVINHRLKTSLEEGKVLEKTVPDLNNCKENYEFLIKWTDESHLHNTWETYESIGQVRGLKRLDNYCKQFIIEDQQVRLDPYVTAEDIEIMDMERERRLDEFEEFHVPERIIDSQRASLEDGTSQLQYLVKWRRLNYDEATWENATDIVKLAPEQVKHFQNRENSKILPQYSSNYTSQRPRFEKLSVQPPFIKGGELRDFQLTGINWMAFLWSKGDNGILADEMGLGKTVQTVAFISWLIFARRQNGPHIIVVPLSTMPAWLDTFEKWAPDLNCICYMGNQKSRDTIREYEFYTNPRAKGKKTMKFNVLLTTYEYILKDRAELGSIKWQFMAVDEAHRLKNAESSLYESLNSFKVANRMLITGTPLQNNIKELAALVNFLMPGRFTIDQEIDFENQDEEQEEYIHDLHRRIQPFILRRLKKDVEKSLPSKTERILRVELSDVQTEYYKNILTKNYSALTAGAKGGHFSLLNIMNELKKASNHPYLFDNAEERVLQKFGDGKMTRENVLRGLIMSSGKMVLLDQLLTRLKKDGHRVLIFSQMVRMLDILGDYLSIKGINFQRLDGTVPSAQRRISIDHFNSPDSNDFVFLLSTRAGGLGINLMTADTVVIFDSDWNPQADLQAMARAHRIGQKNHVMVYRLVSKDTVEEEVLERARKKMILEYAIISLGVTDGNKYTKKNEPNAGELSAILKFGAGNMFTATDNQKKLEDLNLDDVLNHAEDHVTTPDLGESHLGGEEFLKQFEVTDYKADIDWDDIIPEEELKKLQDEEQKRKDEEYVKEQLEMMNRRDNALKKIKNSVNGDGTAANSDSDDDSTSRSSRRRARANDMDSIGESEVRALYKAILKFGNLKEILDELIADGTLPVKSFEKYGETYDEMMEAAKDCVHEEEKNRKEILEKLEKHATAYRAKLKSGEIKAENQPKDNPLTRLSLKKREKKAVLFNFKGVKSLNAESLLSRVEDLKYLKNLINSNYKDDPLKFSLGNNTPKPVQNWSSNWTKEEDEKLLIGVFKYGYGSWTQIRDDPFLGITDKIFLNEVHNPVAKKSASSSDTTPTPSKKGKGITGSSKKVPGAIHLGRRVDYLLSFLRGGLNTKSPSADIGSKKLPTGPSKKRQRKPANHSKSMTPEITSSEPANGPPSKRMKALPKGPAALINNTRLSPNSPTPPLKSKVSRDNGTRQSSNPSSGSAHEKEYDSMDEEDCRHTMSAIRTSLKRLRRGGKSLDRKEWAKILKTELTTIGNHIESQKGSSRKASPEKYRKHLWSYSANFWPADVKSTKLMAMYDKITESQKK
Sequence of Protein translocase subunit SecA (Escherichia coli (strain K12)) (P10408 whole entry): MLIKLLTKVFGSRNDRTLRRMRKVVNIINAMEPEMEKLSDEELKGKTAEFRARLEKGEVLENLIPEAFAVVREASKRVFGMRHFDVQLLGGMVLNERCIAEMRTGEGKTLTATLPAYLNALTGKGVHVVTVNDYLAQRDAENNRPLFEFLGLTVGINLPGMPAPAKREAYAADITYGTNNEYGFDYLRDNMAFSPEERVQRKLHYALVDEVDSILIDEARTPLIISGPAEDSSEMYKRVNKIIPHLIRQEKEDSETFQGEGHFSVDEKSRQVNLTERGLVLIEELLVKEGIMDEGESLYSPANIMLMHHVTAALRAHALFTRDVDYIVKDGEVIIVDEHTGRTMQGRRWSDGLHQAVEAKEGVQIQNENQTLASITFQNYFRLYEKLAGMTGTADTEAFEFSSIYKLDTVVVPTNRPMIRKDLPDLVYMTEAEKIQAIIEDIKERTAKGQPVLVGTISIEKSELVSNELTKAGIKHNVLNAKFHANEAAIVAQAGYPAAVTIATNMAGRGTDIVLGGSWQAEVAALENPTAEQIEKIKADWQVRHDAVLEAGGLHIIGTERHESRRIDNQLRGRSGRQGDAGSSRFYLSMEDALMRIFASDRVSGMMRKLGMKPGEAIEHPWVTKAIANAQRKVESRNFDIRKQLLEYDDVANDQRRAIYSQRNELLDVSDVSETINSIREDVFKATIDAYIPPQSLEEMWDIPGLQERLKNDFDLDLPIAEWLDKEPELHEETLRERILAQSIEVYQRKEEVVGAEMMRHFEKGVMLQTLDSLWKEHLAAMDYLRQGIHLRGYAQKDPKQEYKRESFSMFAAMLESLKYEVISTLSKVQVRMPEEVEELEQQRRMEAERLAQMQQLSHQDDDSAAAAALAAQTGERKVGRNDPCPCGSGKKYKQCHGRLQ
Sequence of Sialic acid-binding Ig-like lectin 9 (Homo sapiens) (Q9Y336 whole entry): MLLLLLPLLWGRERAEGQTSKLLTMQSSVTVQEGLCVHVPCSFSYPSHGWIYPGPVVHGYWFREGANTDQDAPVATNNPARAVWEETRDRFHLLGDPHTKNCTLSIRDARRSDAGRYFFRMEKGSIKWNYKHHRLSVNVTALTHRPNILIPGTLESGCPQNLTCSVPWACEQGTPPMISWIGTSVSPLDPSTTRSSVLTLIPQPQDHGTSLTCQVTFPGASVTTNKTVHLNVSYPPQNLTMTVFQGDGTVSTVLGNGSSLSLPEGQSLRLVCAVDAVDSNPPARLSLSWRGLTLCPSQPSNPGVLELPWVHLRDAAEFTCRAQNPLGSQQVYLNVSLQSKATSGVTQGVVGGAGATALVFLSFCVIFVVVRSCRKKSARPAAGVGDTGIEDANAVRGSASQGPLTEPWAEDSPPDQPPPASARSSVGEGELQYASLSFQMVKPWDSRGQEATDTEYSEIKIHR

As to `CCc1nc(C)c(C(=O)NCCN2CCC(C)CC2)s1`, the Percent Effect in assay [1] was -2.31%; in assay [2] it was -2.6%; in assay [3], 7.15%; in [4], -4.1%; in assay [5], -2.25%; in assay [6], -6.84%. In addition, the Percent Effect in assay [7] was 9.62%; in [8] it was 0.98%; in [9], 11.8%; in assay [10] it was -2.04%.
On to `Cc1occc1C(=O)N1CC[C@@H](N2CCOCC2)[C@@H]1Cc1ccccc1`, for which the Percent Effect in assay [1] was -6.37%; in [2], 11.7%; in assay [3], 1.96%; in assay [4], 0.876%; in [5], -2.83%; in [6], 7.33%. The Percent Effect in [7] was 0.411%; in assay [8] it was 8.95%; in assay [9] it was 15.4%; in [10], -4.72%.
For `Cn1ccnc1CN1CCCC1c1noc(C2CC2)n1` (stereo not given), the Percent Effect in assay [1] is -1.78%; in assay [2], 0%; in assay [3] it was -0.931%; in assay [4], 0%; in assay [5], 1.33%; in assay [6], 6.19%. Besides, the Percent Effect in assay [7] is -3.87%; in assay [8] it was 5.79%; in assay [9], 10.3%; in assay [10] it was -4.32%.
For the molecule `CC(CC#N)NC(=O)c1cc(Br)c2c(c1)OCCO2` (stereo not given), the Percent Effect is -2.19% in assay [1]; -5.33% in assay [2]; -0.459% in assay [3]; -4.22% in [4]; 3.1% in [5]; -1.61% in assay [6]. Also, the Percent Effect in assay [7] was 7.62%; in assay [8] it was 0.526%; in assay [9], 2.56%; in assay [10], -4.98%.
As for `CN1CCN(CC2CC2)C(=O)c2cnc(N3CCCC3)nc21`, the Percent Effect in [1] was -7.66%; in [2] it was 0%; in assay [3], 1.44%; in assay [4] it was -1%; in assay [5], -4.88%; in [6] it was 4.16%. Further, the Percent Effect in assay [7] is 8.07%; in [8] it was -4.74%; in assay [9] it was -10.3%; in [10], -11.6%.
`CN(C)CC(=O)N1CCC2(CC(=O)N(c3cccc(C#N)c3)C2)C1` (stereo not given): the Percent Effect in [1] was -7.09%; in assay [2] it was 6.49%; in [3], -3.56%; in assay [4] it was -4.58%; in assay [5] it was -5.67%; in assay [6], 13%. The Percent Effect is 3.5% in [7], 2.63% in [8], 5.13% in assay [9] and -1.61% in assay [10].
In the case of `COc1ccc(CN2CCC3(CC2)CCN(CC2CC2)C3=O)cc1`, the Percent Effect was -3.5% in [1]; 19.5% in assay [2]; 0.146% in [3]; -3.56% in [4]; 4.57% in [5]; 3.18% in assay [6]. Besides, the Percent Effect in assay [7] is 4.44%; in assay [8], 4.83%; in [9] it was 2.5%; in [10] it was -2.76%.
Take `CCc1ncc2c(n1)CN(CC(=O)Nc1ccc(Cl)cn1)CC2`: the Percent Effect in assay [1] was -4.26%; in [2] it was -2.67%; in assay [3] it was 4.13%; in [4] it was 1.21%; in [5], 2.66%; in assay [6], 4.83%. The Percent Effect is 4.95% in assay [7], 8.95% in assay [8], 7.69% in assay [9] and -9.89% in assay [10].
Consider `O=C(C1CC1)N1CC[C@H](O)[C@@H]1Cc1ccccc1`, for which the Percent Effect in [1] was -7.5%; in [2], 3.9%; in assay [3], -3.5%; in assay [4], -0.75%; in assay [5] it was 1.37%; in [6], 1.8%. Besides, the Percent Effect is -8.68% in [7], 2.9% in assay [8], 2.5% in assay [9] and -12.8% in assay [10].
For the molecule `Cc1cc(C)cc(OCC(=O)NC2CCN(S(C)(=O)=O)CC2)c1`, the Percent Effect in assay [1] is -3.04%; in [2] it was 13%; in [3], -6.89%; in assay [4] it was -8.58%; in [5], -1.84%; in assay [6], 8.77%. The Percent Effect in assay [7] was 14.6%; in [8], 3.92%; in [9], 16.5%; in assay [10] it was -7.11%.
For the molecule `c1cnnc(N2CCCC2CNCc2ccsc2)c1` (stereo not given), the Percent Effect in [1] was -2.09%; in assay [2], -5.13%; in assay [3], -6.52%; in assay [4] it was 10.1%; in [5] it was 4.1%; in [6] it was -8.45%. Also, the Percent Effect in assay [7] is 15.3%; in [8] it was -0.478%; in assay [9], 6.02%; in [10] it was -2.21%.
For the molecule `c1cnc(OCc2nnc3n2CCN(CC2CC2)C3)nc1`, the Percent Effect in assay [1] is -6.05%; in assay [2], 1.3%; in [3], 5.56%; in [4], 2.04%; in assay [5], -5.67%; in [6], 2.91%. For the same molecule, the Percent Effect is -10.7% in assay [7], 3.68% in assay [8], 7.69% in assay [9] and 2.01% in [10].
